This test deals with Sphingosine 1-phosphate receptor 4 (Homo sapiens) (UniProt O95977). Nature of the test: S1P4 receptor agonists, retest, confirmation, cell-based, high throughput (AID 1523).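 Note: 0% = vehicle and 100% = full reference agonist response.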 The following applies: S1P4 agonist cell-based reporter assay; at 4.98 µM; active compounds read high. Background: A reporter such as luciferase makes a cellular process visible.

In PubChem BioAssay AID1523 (The Scripps Research Institute Molecular Screening Center, 2009) one finds activation data, which are given here for one compound.

Some of the results follow. A number with no mark means an inactive call. Cut-off read from the data, not from the text of the source: active = activation above about 12%; inactive = the rest.

Chain of Sphingosine 1-phosphate receptor 4 (Homo sapiens) (O95977 whole entry, looked up): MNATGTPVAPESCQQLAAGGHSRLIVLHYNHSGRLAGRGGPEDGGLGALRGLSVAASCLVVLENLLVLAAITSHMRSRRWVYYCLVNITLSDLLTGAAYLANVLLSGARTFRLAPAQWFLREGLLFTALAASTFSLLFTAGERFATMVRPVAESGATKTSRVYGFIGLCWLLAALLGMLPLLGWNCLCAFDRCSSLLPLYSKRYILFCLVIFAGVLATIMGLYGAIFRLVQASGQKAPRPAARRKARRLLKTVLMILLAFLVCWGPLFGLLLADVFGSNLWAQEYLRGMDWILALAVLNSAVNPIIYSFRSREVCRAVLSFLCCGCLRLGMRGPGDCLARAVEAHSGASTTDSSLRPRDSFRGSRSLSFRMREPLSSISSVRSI

With `CC(C)N(CC#CCC1(O)c2ccccc2-c2ccccc21)C(C)C`, the activation was -2.04%.
